# Target: HOOK2
# Experiment: pooled miR-30 sensor sort-seq; sequence = guide strand
# Conditions: shRNA
# Further: reference of the scale not given here.
row,Sequence,sensor-assay potency score (higher = more potent)
1,TACTAGGCTCCGTAAGACCATC,-1.58
2,TTCTGACACAGGATGCGCCAGG,-0.785
3,TTTCTCAAAGTCCATCTCCAGG,-1.2
4,TGGAACGTCTGTAACCAGGTGA,0.0642
5,TCACTTAGGAAATAGTACCTGC,-0.233
6,TTTTTCTCGCAACTGATGGCAC,-0.412
7,ATGGTCTGCATGACCATGCGGG,-1.25
8,TCCTCTGCAACTCCAGATCTGC,-1.56
9,TTCCATGGTCTGCATGACCATG,-1.55
10,TTAGGAAATAGTACCTGCGGGA,-0.0973
11,TACGTCTCTGGTGACAGGGAGT,-0.714
12,TCAGCTTCCAGTTGGGACCTGG,-0.00912

# Target: HOXA6
# Experiment: as above
# Conditions: shRNA
row,Sequence,sensor-assay potency score (higher = more potent)
1,TGTACTTCCGGTCGGCGCCTTC,-0.845
2,TTGTACTGCTGCTCGGGAGAAA,-0.818
3,TGTTGGTAGAAACAAGGTGAGG,-1.56
4,TTGGACTGTTGGTAGAAACAAG,-1.21
5,ATTGATGAGCTTGTTTTCCTTT,0.0267
6,TTGATGAGCTTGTTTTCCTTTT,-0.78
7,TTGTCCGGGAGACTCGACGCCC,-0.988
8,TTGGCGATCTCGATGCGGCGGC,-0.809
9,TTGGTAGAAACAAGGTGAGGTG,-0.106

# Source: the OligoGym collection
